Experimental findings from ChEMBL document CHEMBL2218924, “A broad activity screen in support of a chemogenomic map for kinase signalling research and drug discovery” (Biochem J, 2013) are described below.

Assay [1] deals with Mitogen-activated protein kinase 10 (Homo sapiens) (UniProt P53779). The following applies: at 10 µM.
Assay [2] deals with Vascular endothelial growth factor receptor 2 (Homo sapiens) (UniProt P35968). The following applies: at 1 µM.
Assay [3] has the same target. The following applies: at 10 µM.
Assay [4] has as its target LIM domain kinase 1 (Homo sapiens) (UniProt P53667). Conditions: at 1 µM.
Assay [5] shares this target. Conditions: at 10 µM.
The target in assay [6] is T1, Serine/threonine-protein kinase STK11 (Homo sapiens) (UniProt Q15831).
T1 sequence (whole entry): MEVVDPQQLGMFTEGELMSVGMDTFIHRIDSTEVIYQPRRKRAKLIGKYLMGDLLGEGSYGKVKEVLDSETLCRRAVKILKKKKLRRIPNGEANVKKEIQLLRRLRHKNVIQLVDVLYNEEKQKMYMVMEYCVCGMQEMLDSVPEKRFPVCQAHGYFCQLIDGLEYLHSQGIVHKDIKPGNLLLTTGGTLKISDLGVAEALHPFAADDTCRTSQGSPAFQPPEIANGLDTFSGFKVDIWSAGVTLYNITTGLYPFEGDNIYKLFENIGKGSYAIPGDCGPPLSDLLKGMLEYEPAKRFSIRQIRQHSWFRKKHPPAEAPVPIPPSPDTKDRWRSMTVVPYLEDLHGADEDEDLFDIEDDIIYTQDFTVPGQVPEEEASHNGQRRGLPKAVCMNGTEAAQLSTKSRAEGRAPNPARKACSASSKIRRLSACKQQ
Conditions: at 1 µM.

Assay [7] deals with T1, Serine/threonine-protein kinase STK11 (Homo sapiens). The following applies: at 10 µM.
Assay [8] concerns the target Serine/threonine-protein kinase 10 (Homo sapiens) (UniProt O94804). The following applies: at 1 µM.
Assay [9] has the same target. Conditions: at 10 µM.
The target in assay [10] is Tyrosine-protein kinase Lck (Homo sapiens) (UniProt P06239). The following applies: at 1 µM.
Assay [11] has the same target. Conditions: at 10 µM.
For assay [12] the target is unchanged. Conditions: at 1 µM. The source holds these as a separate data set.
Assay [13] shares this target. Conditions: at 10 µM. The source holds these as a separate data set.
Assay [14] concerns the target Tyrosine-protein kinase Lyn (Homo sapiens) (UniProt P07948). Conditions: at 1 µM.
Assay [15] has the same target. Conditions: at 10 µM.
Assay [16] has as its target Mitogen-activated protein kinase 3 (Homo sapiens) (UniProt P27361). Conditions: at 1 µM.
The target is the same in assay [17]. The following applies: at 10 µM.
Assay [18] addresses Mitogen-activated protein kinase 1 (Homo sapiens) (UniProt P28482). The following applies: at 1 µM.
Assay [19] has the same target. Conditions: at 10 µM.
Assay [20] has as its target MAP kinase-activated protein kinase 2 (Homo sapiens) (UniProt P49137). Conditions: at 1 µM.

Mitogen-activated protein kinase 10 (Homo sapiens), sequence (P53779 whole entry): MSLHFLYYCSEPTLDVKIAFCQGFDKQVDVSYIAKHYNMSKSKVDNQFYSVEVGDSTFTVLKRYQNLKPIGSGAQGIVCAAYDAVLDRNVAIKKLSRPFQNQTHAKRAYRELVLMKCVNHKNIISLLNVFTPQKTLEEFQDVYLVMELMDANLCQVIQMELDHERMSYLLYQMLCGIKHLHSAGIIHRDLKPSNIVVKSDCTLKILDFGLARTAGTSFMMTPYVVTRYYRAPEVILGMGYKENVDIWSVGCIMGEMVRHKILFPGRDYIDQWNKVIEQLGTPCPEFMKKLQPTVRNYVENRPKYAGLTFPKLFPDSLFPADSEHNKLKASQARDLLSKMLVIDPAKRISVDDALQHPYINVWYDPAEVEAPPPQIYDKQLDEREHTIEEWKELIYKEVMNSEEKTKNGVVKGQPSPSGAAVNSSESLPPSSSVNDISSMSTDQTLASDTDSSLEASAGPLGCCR
MAP kinase-activated protein kinase 2 (Homo sapiens), sequence (P49137 whole entry, looked up): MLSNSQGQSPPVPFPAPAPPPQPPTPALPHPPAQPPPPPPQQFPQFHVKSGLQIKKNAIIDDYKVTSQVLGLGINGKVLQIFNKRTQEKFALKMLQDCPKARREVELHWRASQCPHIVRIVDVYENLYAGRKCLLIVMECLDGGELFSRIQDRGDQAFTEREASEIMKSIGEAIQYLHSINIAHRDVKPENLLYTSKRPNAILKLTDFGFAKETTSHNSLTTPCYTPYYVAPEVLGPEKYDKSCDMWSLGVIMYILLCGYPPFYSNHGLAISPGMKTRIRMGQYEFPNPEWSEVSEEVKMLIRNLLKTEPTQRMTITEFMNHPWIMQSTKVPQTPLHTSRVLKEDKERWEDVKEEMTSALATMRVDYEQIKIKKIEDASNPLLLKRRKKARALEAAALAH
Mitogen-activated protein kinase 1 (Homo sapiens), sequence (P28482 whole entry): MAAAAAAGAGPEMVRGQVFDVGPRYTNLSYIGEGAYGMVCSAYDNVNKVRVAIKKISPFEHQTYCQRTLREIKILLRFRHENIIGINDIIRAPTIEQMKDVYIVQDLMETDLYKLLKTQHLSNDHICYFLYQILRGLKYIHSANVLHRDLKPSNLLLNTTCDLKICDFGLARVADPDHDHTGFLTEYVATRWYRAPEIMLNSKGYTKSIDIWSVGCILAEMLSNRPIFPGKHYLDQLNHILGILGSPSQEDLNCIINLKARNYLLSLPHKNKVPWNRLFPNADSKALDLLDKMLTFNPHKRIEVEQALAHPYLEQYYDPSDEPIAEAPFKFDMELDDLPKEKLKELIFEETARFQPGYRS
LIM domain kinase 1 (Homo sapiens), sequence (P53667 whole entry, looked up, the tested form may be a part): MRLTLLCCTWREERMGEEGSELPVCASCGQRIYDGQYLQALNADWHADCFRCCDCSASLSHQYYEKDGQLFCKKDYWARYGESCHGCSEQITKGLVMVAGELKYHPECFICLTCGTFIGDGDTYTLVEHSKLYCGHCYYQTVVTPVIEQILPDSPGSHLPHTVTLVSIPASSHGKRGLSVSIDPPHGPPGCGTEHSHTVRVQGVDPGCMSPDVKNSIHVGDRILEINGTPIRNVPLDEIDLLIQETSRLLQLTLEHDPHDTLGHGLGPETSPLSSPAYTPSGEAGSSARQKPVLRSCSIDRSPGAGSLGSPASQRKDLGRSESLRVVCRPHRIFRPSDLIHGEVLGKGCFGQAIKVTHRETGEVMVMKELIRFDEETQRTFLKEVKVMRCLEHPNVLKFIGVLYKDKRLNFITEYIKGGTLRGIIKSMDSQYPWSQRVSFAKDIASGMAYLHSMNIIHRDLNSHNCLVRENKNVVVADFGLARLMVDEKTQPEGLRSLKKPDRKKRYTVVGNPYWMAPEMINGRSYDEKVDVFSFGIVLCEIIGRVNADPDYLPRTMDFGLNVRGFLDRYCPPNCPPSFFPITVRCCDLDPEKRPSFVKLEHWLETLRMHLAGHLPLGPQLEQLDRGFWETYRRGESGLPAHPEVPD
Vascular endothelial growth factor receptor 2 (Homo sapiens), sequence (P35968 whole entry): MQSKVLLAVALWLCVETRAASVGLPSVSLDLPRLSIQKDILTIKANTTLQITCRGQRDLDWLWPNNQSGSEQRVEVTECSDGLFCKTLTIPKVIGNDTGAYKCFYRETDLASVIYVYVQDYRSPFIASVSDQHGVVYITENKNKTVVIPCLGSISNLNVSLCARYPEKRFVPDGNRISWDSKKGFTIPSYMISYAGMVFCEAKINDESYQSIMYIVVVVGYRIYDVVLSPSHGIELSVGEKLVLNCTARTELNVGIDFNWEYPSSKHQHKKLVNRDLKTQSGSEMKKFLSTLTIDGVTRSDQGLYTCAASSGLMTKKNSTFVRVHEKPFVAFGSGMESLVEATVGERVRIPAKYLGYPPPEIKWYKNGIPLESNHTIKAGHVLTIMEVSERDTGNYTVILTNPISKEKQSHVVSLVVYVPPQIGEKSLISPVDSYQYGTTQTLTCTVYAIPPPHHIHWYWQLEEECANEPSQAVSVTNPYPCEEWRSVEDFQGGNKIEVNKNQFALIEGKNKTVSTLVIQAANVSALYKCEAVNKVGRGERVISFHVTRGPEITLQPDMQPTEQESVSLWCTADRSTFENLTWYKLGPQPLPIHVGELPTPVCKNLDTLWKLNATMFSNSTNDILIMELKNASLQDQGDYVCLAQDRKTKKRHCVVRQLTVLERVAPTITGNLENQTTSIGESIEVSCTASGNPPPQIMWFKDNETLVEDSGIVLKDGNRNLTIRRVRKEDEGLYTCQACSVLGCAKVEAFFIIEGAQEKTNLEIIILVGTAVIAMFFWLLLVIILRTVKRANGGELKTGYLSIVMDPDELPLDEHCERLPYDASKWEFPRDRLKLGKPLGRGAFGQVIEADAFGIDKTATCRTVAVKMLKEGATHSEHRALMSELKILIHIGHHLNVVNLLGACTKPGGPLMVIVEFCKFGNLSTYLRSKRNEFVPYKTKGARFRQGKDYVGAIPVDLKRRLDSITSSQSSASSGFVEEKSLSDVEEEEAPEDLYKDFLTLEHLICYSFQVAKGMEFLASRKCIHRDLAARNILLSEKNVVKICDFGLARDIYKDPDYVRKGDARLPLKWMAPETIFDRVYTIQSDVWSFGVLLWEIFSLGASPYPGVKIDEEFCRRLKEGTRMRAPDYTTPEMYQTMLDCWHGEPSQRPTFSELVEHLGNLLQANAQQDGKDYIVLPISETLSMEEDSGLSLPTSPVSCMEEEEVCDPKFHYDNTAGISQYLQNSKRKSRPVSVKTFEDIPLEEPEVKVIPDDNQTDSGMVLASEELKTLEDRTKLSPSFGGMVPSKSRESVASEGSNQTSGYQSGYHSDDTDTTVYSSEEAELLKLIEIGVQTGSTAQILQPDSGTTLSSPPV
Serine/threonine-protein kinase 10 (Homo sapiens), sequence (O94804 whole entry, looked up): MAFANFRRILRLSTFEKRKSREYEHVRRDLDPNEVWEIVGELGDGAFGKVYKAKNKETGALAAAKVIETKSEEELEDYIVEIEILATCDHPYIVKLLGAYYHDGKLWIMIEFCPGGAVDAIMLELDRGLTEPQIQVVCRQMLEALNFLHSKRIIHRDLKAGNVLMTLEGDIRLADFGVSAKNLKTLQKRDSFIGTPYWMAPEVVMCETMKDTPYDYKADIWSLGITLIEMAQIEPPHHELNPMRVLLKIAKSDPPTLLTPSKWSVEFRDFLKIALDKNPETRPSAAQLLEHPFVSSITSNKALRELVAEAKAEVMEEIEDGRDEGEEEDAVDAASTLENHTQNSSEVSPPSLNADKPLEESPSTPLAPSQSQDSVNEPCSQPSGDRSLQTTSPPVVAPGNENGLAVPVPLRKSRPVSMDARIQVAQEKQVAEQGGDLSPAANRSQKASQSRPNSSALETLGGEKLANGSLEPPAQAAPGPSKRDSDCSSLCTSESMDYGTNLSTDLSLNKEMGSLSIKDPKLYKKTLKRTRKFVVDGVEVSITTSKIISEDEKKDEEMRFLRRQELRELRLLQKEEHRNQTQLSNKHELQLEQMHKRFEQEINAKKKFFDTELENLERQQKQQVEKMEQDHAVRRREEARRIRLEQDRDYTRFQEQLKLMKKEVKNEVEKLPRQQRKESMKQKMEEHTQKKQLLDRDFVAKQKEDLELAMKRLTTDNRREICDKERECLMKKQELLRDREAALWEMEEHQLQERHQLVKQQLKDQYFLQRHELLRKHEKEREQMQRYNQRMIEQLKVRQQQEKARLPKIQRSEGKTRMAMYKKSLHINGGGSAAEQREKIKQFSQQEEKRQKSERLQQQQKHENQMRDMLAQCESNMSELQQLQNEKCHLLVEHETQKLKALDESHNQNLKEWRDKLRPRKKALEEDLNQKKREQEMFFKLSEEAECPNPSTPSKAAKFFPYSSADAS
Tyrosine-protein kinase Lyn (Homo sapiens), sequence (P07948 2-512 limits assumed): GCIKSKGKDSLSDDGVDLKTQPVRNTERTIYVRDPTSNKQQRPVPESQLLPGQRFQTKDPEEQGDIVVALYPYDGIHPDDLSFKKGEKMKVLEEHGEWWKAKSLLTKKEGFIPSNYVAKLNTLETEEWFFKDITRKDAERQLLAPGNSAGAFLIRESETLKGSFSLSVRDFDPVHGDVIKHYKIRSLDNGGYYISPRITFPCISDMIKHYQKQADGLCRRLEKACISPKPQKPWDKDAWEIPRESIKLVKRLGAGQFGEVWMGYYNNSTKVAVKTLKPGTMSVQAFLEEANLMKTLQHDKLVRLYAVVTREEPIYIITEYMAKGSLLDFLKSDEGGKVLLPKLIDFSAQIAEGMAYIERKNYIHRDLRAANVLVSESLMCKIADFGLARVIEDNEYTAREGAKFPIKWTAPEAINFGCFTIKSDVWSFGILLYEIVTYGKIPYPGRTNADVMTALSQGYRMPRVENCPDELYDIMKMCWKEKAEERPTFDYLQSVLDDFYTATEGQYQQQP

Regarding `COc1cc2ncnc(Nc3ccc(NC(=O)c4ccccc4)cc3)c2cc1OC`, the residual activity in assay [1] was determined as 76%; in assay [2] it was 95%; in assay [3], 35%; in assay [4], 110%; in assay [5], 56%; in assay [6], 108%. Moreover, the residual activity in [7] worked out at 109%; in assay [8], 71%; in assay [9], 33%; in assay [10] it was 70%; in assay [11], 17%; in assay [12], 30%. For the same compound, the residual activity in assay [13] was found to be 9%; in assay [14], 32%; in [15], 6%; in assay [16] it was 88%; in assay [17], 83%; in assay [18], 103%. Moreover, the residual activity amounted to 103% in assay [19] and 108% in assay [20].

`CCC(=O)Nc1ccc2ncnc(Nc3cccc(Br)c3)c2c1`: the residual activity was 37% in [1]; 95% in [2]; 75% in assay [3]; 97% in [4]; 76% in assay [5]; 96% in assay [6]. Moreover, the residual activity in assay [7] is 96%; in [8] it was 50%; in [9] it was 33%; in [10], 79%; in assay [11] it was 67%; in [12], 77%. Besides, the residual activity worked out at 75% in [13]; 28% in assay [14]; 5% in [15]; 83% in assay [16]; 85% in assay [17]; 93% in assay [18]. Further, the residual activity in assay [19] is 94%; in [20] it was 88%.

For the compound `CC(=O)O/N=C1\C(=C2\C(=O)Nc3cc(Br)ccc32)Nc2ccccc21`, the residual activity is 61% in assay [1]; 67% in assay [2]; 5% in [3]; 83% in assay [4]; 50% in assay [5]; 98% in [6]. Further, the residual activity amounted to 92% in assay [7]; 53% in assay [8]; 46% in [9]; 16% in assay [10]; 13% in [11]; 63% in assay [12]. The residual activity in [13] stood at 26%; in assay [14], 12%; in assay [15], 4%; in [16] it was 98%; in assay [17], 102%; in assay [18], 105%. Besides, the residual activity in assay [19] is 93%; in assay [20], 87%.

For `CC[n+]1c(/C=C/N(C)c2ccccc2)n(-c2ccccc2)c2ccc(-c3nc4ccccc4s3)cc21`, the residual activity in assay [1] was found to be 93%; in [2] it was 109%; in [3] it was 87%; in assay [4] it was 124%; in [5], 96%; in assay [6] it was 98%. For the same compound, the residual activity in [7] came out at 104%; in [8], 107%; in assay [9], 92%; in assay [10] it was 133%; in assay [11], 322%; in assay [12], 92%. Moreover, the residual activity in [13] was determined as 65%; in assay [14], 73%; in assay [15], 73%; in assay [16], 111%; in assay [17] it was 96%; in [18] it was 105%. The residual activity came to 100% in [19] and 95% in assay [20].

Turning to `COc1ccc(S(=O)(=O)N(CCO)c2ccccc2CN(C)C/C=C/c2ccc(Cl)cc2)cc1`, the residual activity in assay [1] stood at 88%; in assay [2], 100%; in assay [3], 95%; in [4], 93%; in assay [5], 83%; in assay [6], 100%. Besides, the residual activity amounted to 93% in assay [7]; 107% in [8]; 89% in assay [9]; 80% in assay [10]; 51% in assay [11]; 105% in [12]. Also, the residual activity in assay [13] was 43%; in [14] it was 97%; in [15], 65%; in assay [16], 82%; in assay [17], 70%; in assay [18] it was 111%. Besides, the residual activity in assay [19] was 103%; in assay [20], 78%.

For the compound `O=[N+]([O-])c1ccc(-c2nc(-c3ccc(F)cc3)c(-c3ccncc3)[nH]2)cc1`, the residual activity in assay [1] was found to be 21%; in [2], 85%; in [3], 93%; in [4], 96%; in assay [5], 90%; in [6] it was 98%. The residual activity in [7] was 99%; in [8], 114%; in assay [9], 108%; in assay [10] it was 71%; in assay [11], 86%; in [12], 92%. The residual activity in assay [13] came out at 82%; in assay [14], 75%; in assay [15], 23%; in assay [16], 85%; in assay [17], 72%; in assay [18], 113%. The values for the residual activity in assay [19] and in assay [20] were 109% and 92%, respectively.

Regarding `O=c1cc(-c2cccc3c2Sc2ccccc2S3)oc(N2CCOCC2)c1`, the residual activity in assay [1] turned out to be 89%; in assay [2] it was 90%; in assay [3], 89%; in [4] it was 98%; in assay [5], 92%; in assay [6], 95%. The residual activity in assay [7] was 99%; in assay [8] it was 98%; in assay [9] it was 101%; in [10], 103%; in assay [11], 94%; in [12] it was 112%. The residual activity in [13] amounted to 102%; in [14], 92%; in assay [15] it was 86%; in assay [16] it was 110%; in [17] it was 125%; in assay [18] it was 107%. The residual activity in [19] and in assay [20] was 100% throughout.

With `CC(C)n1cnc2c(NCc3ccccc3)nc(NCCCO)nc21`, the residual activity in assay [1] stood at 58%; in assay [2] it was 98%; in [3] it was 93%; in [4], 92%; in assay [5] it was 88%; in assay [6], 105%. For the same compound, the residual activity in assay [7] stood at 101%; in [8], 102%; in [9], 96%; in [10] it was 89%; in assay [11], 70%; in assay [12], 87%. The residual activity in [13] worked out at 86%; in [14] it was 53%; in [15], 38%; in [16], 87%; in assay [17] it was 92%; in [18], 100%. Also, the residual activity in assay [19] stood at 90%; in [20] it was 72%.

In the case of `COc1ccc(C(=O)Nc2sc3c(c2C(N)=O)CCCC3)cc1OC`, the residual activity stood at 69% in assay [1]; 71% in [2]; 75% in assay [3]; 102% in assay [4]; 86% in [5]; 104% in [6]. Also, the residual activity amounted to 105% in assay [7]; 100% in assay [8]; 87% in [9]; 100% in assay [10]; 103% in assay [11]; 88% in assay [12]. Also, the residual activity was 84% in assay [13]; 69% in [14]; 46% in assay [15]; 97% in assay [16]; 86% in assay [17]; 111% in assay [18]. The figures for the residual activity in assay [19] and in [20] were 109% and 70%, respectively.

On to `COc1cc2ncnc(Nc3ccc(O)c(Br)c3)c2cc1OC`, for which the residual activity in [1] was determined as 13%; in [2], 30%; in assay [3] it was 4%; in assay [4] it was 78%; in assay [5], 49%; in [6], 106%. In addition, the residual activity amounted to 97% in assay [7]; 17% in assay [8]; 8% in assay [9]; 27% in assay [10]; 7% in assay [11]; 21% in [12]. Further, the residual activity in assay [13] is 10%; in assay [14] it was 7%; in assay [15] it was -2%; in assay [16], 68%; in assay [17], 45%; in assay [18], 98%. The residual activity in assay [19] stood at 75%; in assay [20], 106%.

Take `Cc1ccc(NC2=CC(=O)c3sc(C)nc3C2=O)cc1`: the residual activity in [1] was 82%; in assay [2], 97%; in assay [3] it was 89%; in [4] it was 84%; in [5] it was 82%; in assay [6], 98%. The residual activity in [7] amounted to 98%; in assay [8] it was 113%; in [9] it was 105%; in assay [10], 86%; in assay [11] it was 80%; in assay [12], 92%. Further, the residual activity in assay [13] stood at 98%; in assay [14], 80%; in assay [15], 71%; in [16], 102%; in assay [17], 120%; in assay [18], 108%. Further, the residual activity in assay [19] turned out to be 106%; in assay [20], 85%.

`Cn1cc(/C=C2\C(=O)Nc3ccc(S(N)(=O)=O)cc32)c2ccccc21`: the residual activity stood at 40% in [1]; 28% in assay [2]; 7% in assay [3]; 101% in assay [4]; 53% in assay [5]; 103% in [6]. In addition, the residual activity in [7] is 100%; in [8], 45%; in assay [9] it was 7%; in assay [10] it was 20%; in assay [11], 14%; in [12] it was 30%. The residual activity is 34% in assay [13]; 10% in assay [14]; 1% in assay [15]; 85% in assay [16]; 90% in assay [17]; 106% in [18]. Besides, the values for the residual activity in assay [19] and in assay [20] were 103% and 83%, respectively.

Turning to `NC(=O)c1ccc2[nH]c(-c3ccc(Oc4ccc(Cl)cc4)cc3)nc2c1`, the residual activity in assay [1] stood at 98%; in assay [2], 84%; in [3], 43%; in assay [4] it was 93%; in [5], 55%; in [6], 103%. In addition, the residual activity in assay [7] turned out to be 94%; in [8], 83%; in assay [9], 58%; in [10], 83%; in assay [11], 72%; in assay [12], 105%. Further, the residual activity came to 102% in assay [13]; 91% in [14]; 88% in assay [15]; 99% in assay [16]; 99% in assay [17]; 102% in [18]. The results for the residual activity in [19] and in assay [20] were 99% and 103%, respectively.

With `Cc1ccc(S(=O)(=O)/C=C/C#N)cc1`, the residual activity is 84% in [1]; 101% in assay [2]; 95% in assay [3]; 92% in assay [4]; 92% in assay [5]; 94% in assay [6]. For the same compound, the residual activity worked out at 100% in assay [7]; 109% in assay [8]; 108% in assay [9]; 96% in [10]; 94% in [11]; 87% in assay [12]. Moreover, the residual activity turned out to be 97% in [13]; 92% in [14]; 94% in assay [15]; 97% in assay [16]; 114% in assay [17]; 113% in assay [18]. Further, the results for the residual activity in assay [19] and in assay [20] were 110% and 93%, respectively.
